Potency data for 40 compounds are collected here from PubChem BioAssay (NCATS).

Each structure is given as a SMILES string. Results filed as inconclusive are left out. Active and inactive are the calls of the source. The call rests on the fitted dose curve; in most records, active means well fitted cell-killing curve with a large enough effect; inconclusive means small, poorly fitted or top-dose-only effect, or effect the other way; inactive means no such curve, though single readings can be large or run the other way.
Potency means the concentration at half of the fitted maximal effect.

This assay is described as follows: Quantitative High-Throughput drug screen in 47 multiple myeloma cell lines against the NCATS MIPE library collection: MMM1_PLB cell viability assay (AID 1918976). Further: nearly all actives have a fitted effect of over 35% in size. The note with it: MMM1 myeloma cells viability, CellTiter-Glo, 48 h; series mostly up to 45.8 µM. An excerpt: PI: Beverly A. Mock Ph.D.
Laboratory of Cancer Biology and Genetics,
Center for Cancer Research, National Cancer Institute,
National Institute of Health, Bethesda, Maryland
Drug resistance and disease progression are common in multiple myeloma (MM) patients, underscoring the need for new therapeutic combinations. […] We hypothesized that effective combinations would reduce MYC expression and enhance p16 activity. […] These preclinical data identify potentially useful drug combinations for evaluation in drug-resistant MM and reveal potential mechanisms of combined drug sensitivity.
Described herein is the primary MIPE qHTS used to cherrypick compounds. Validated compounds were then further tested for potential synergistic activiy.
[1] Peat TJ, Gaikwad SM, Dubois W, Gyabaah-Kessie N, Zhang S, Gorjifard S, Phyo Z, Andres M, Hughitt VK, Simpson RM, Miller MA, Girvin AT, Taylor A, Williams D, D'Antonio N, Zhang Y, Rajagopalan A, Flietner E, Wilson K, Zhang X, Shinn P, Klumpp-Thomas C, McKnight C, Itkin Z, Chen L, Kazandijian D, Zhang J, Michalowski AM, Simmons JK, Keats J, Thomas CJ, Mock BA. Drug combinations identified by high-throughput screening promote cell cycle transition and upregulate Smad pathways in myeloma. Cancer Lett. 2023 Aug 1;568:216284. doi: 10.1016/j.canlet.2023.216284. Epub 2023 Jun 24. PMID: 37356470; PMCID: PMC10408729.
SEQUENCE No. (e.g., 1, 2, 3, etc.); […] (e.g., Cells, Incubation, Reagent, etc.); VALUE and DESCRIPTION.
1; Cells; 5 uL; white, solid bottom 1536-well Greiner assay plate.
2; Compounds; 23 nL; Kalypsis pin tool (Wako USA) equipped with a 1536-well pin head to transfer to the assay plates.
3; Incubation; 48 hours; 37C incubation.
4; Reagent;5uL; CellTiter Glo (Promega).
5; Detector; 425V; Luminescence; Viewlux PerkinElmer.
NOTES (numbers refer to Sequence numbers above)
1. The cell-based screening methods employed in this study were like those previously published. Briefly, the corresponding myeloma cell lines were screened in 1,536-well plates with 500 cells, 5-uL per well for inhibition of cell viability (assessed by measuring ATP levels with CellTiterGlo).
2. NCATS MIPE 4.0 library of approved and investigational drugs were added using the Kalypsis pin tool. Wells treated with DMSO only for 100% viability and media only for 0% viability were used as controls.
3. The assay plates were covered and incubated for 48 hours in a 37C, 5% CO2 incubator with controlled humidity.
4. After 48 hours, CellTilter-GloTM luminescent substrate mix (Promega) reagent was added to the assay plate and plates we incubated for 5 min at room temperature.
5. Signal was measured as median relative luminescence units on a ViewLux (PerkinElmer) multiplate reader.
[1] Heske CM, Davis MI, Baumgart JT, Wilson K, Gormally MV, Chen L, Zhang X, Ceribelli M, Duveau DY, Guha R, Ferrer M, Arnaldez FI, Ji J, Tran HL, Zhang Y, Mendoza A, Helman LJ, Thomas CJ. Matrix Screen Identifies Synergistic Combination of PARP Inhibitors and Nicotinamide Phosphoribosyltransferase (NAMPT) Inhibitors in Ewing Sarcoma. Clin Cancer Res. 2017 Dec 1;23(23):7301-7311. doi: 10.1158/1078-0432.CCR-17-1121. Epub 2017 Sep 12. PMID: 28899971; PMCID: PMC6636827.
Take `COc1ccc(-c2ccc3c(N4CCOC[C@H]4C)nc(N4CCOC[C@H]4C)nc3n2)cc1CO`: the Potency is 0.0105 µM (active).

For `Cc1cccc(-c2nn(C(=S)Nc3ccccc3)cc2-c2ccnc3ccccc23)n1`, the Potency is 16.6 µM (active).

For `CCc1cncnc1N1CCN(Cc2nc3ccc(C(F)(F)F)cc3[nH]2)CC1`, the Potency is 16.6 µM (active).

In the case of `S=C(NCc1ccc2c(c1)OCO2)N1CCN(c2ncnc3c2oc2ccccc23)CC1`, the Potency was 1.21 µM (active).

`CS(=O)(=O)c1cccc(CNc2nc(Nc3ccc4c(c3)CCC(=O)N4)ncc2C(F)(F)F)c1`: the Potency is 23.5 µM (active).

As for `O=C(Nc1cccnc1)N1CCC(Cc2cccc(Oc3ccc(C(F)(F)F)cn3)c2)CC1`, the Potency is 10.5 µM (active).

As to `Nc1ncnc2nc(-c3ccc(N4CCOCC4)nc3)cc(-c3cccc(Br)c3)c12`, the Potency was 11.8 µM (active).

Turning to `Cc1cc(-c2ccc(CC(=O)Nc3ccc(-c4cccnc4)cc3)cc2)ccn1`, the Potency is 20.9 µM (active).

Turning to `CCCn1c(=O)c2[nH]c(C34CC5CC3C[C@@H](C5)C4)nc2n(CCC)c1=O`, the Potency was 18.7 µM (active).

`c1ccc(-c2nn3c(c2-c2ccnc4cc(OCCN5CCOCC5)ccc24)CCC3)nc1`: the Potency was 26.4 µM (active).

`CO[C@@H]1[C@H](N(C)C(=O)c2ccccc2)C[C@H]2O[C@]1(C)n1c3ccccc3c3c4c(c5c6ccccc6n2c5c31)C(=O)NC4`: the Potency was 2.64 µM (active).

As for `Cc1ccc(N(CC2=NCCN2)c2cccc(O)c2)cc1`, the Potency was 2.96 µM (active).

As for `COc1ccccc1[C@H](c1cccc2ccccc12)[C@@](C)(C#N)C(=O)N1CCC(c2cccc(C(F)(F)F)c2)CC1`, the Potency is 11.8 µM (active).

Take `COc1cc(Oc2ccnc3cc(OC)c(OC)cc23)ccc1NC(=O)NC(C)c1nccs1` (stereo not given): the Potency is 16.6 µM (active).

As for `NCCc1ccc(O)c(O)c1`, the Potency was 7.43 µM (active).

Consider `O=c1ncn2nc(Sc3ccc(F)cc3F)ccc2c1-c1c(Cl)cccc1Cl`, for which the Potency was 20.9 µM (active).

Regarding `CCC(C)n1ncn(-c2ccc(N3CCN(c4ccc(OC[C@H]5CO[C@](Cn6cncn6)(c6ccc(Cl)cc6Cl)O5)cc4)CC3)cc2)c1=O` (stereo not given in full), the Potency is 2.96 µM (active).

For `N#CC[C@H](C1CCCC1)n1cc(-c2ncnc3[nH]ccc23)cn1`, the Potency is 16.6 µM (active).

In the case of `O=c1[nH]c(-c2ccc(C(F)(F)F)cc2)nc2c1CSCC2`, the Potency was 7.43 µM (active).

For `CCOC(=O)C1=C[C@]2(CC)CCCN3CCc4c(n1c1ccccc41)[C@@H]32`, the Potency was 14.8 µM (active).

As to `O=C(Nc1nc2ccccc2n1CCN1CCOCC1)c1cccc([N+](=O)[O-])c1`, the Potency was 13.2 µM (active).

`CNC(=O)c1ccc(C)c(-n2c(C)cc(OCc3ccc(F)cc3F)c(Br)c2=O)c1`: the Potency is 18.7 µM (active).

For `CC[C@@H](C)[C@H](NC(=O)[C@H](CC1CCCCC1)NC(=O)c1ccno1)C(=O)N1CCC2(CCc3ccccc32)CC1`, the Potency was 11.8 µM (active).

For the compound `COc1ccc(-c2ccc3c(N4CCOCC4)nc(N4C[C@@H](C)O[C@@H](C)C4)nc3n2)cc1CO`, the Potency was 0.105 µM (active).

Regarding `CCc1ccc(CCOc2ccc(CC3SC(=O)NC3=O)cc2)nc1` (stereo not given), the Potency was 8.33 µM (active).

On to `NNCCc1ccccc1`, for which the Potency was 5.9 µM (active).

Regarding `O=C(O)COCCN1CCN(C(c2ccccc2)c2ccc(Cl)cc2)CC1` (stereo not given), the Potency was 14.8 µM (active).

On to `COc1cc2nccc(Oc3ccc(NC(=O)NC4CC4)c(Cl)c3)c2cc1C(N)=O`, for which the Potency was 2.35 µM (active).

On to `CC(C)(C)OC(=O)CN(Cc1ccc(Cl)cc1)Cc1ccc([N+](=O)[O-])s1`, for which the Potency was 20.9 µM (active).

In the case of `Cn1cc(-c2ccc3nnc(C(F)(F)c4ccc5ncccc5c4)n3n2)cn1`, the Potency was 5.9 µM (active).

For the compound `Cc1cc(SCc2sc(-c3ccc(C(F)(F)F)cc3)nc2C)ccc1OCC(=O)O`, the Potency was 5.26 µM (active).

Consider `Oc1cccc(-c2nc(N3CCOCC3)c3oc4ncccc4c3n2)c1`, for which the Potency was 0.0679 µM (active).

Turning to `O=C(Nc1ccc(F)c(C(F)(F)F)c1)Nc1nnc(-c2ccncc2)s1`, the Potency is 5.26 µM (active).

In the case of `COc1cccc2cc(-c3nc(C4CCC(C(=O)O)CC4)n4ncnc(N)c34)[nH]c12` (stereo not given), the Potency was 0.662 µM (active).

Turning to `Cc1csc(NC(=O)c2sc3nc4c(c(C(F)(F)F)c3c2N)CCC4)n1`, the Potency entry is “inactive”.

In the case of `CCOC(=O)N1CCC(=C2c3ccc(Cl)cc3CCc3cccnc32)CC1`, the Potency is 23.5 µM (active).

`NC[C@H](O)c1ccc(O)c(O)c1`: the Potency was 23.5 µM (active).

Take `COc1nc(-c2ccc3c(c2)OCO3)n(-c2ccc(NC(=O)CSc3ccccc3)cc2)n1`: the Potency was 7.43 µM (active).

As to `O=C1CCCC2=C1C(c1[nH]ncc1Cl)N=C(Nc1nc3ccccc3o1)N2` (stereo not given), the Potency is 4.69 µM (active).

On to `C#Cc1cccc(Nc2ncnc3cc(OCCOC)c(OCCOC)cc23)c1`, for which the Potency is 0.59 µM (active).
